Compounds with a hit are over-represented: about 0.44% of the library has one in this group of screens.
USP1-UAF1 inh – Inhibitors of USP1/UAF1: Primary Screen | 0.23% of 390,000 active | recombinant USP1/UAF1, Ub-Rhodamine cleavage fluorescence | Ubiquitin carboxyl-terminal hydrolase 1 (Homo sapiens), O94782 | Potency, µM (top dose mostly 57.1 µM), usual class: inhibitors; further: nearly all actives have a fitted effect of over 60% in size
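In this screen, compounds sit with the deubiquitinase complex (1nM) for 15 min at room temperature before Ub-Rho is added at 150nM final. Fluorescence rise is then followed for 6 reads every 60 seconds.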
EPAC2 ag – qHTS for Agonist of cAMP-regulated guanine nucleotide exchange factor 4 (EPAC2): primary screen. EPAC2 activation, biochemical qHTS; response scale: 100% = 6.5 mM cAMP response. Potency, µM (doses to about 154 µM), hits mostly activators. 0.079% of 360,000 active. AID 720711, 2013; further: nearly all actives have a fitted effect of over 50% in size
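Guanine nucleotide exchange by EPAC2 is measured as reduced fluorescence of BODIPY-GDP once it is released from 250 nM Rap1B. Plates are read kinetically for 30 min at room temperature; results are scaled to 6.5 mM cAMP.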
EPAC1 ag – qHTS for Agonist of cAMP-regulated guanine nucleotide exchange factor 3 (EPAC1): primary screen; EPAC1 agonist qHTS, biochemical assay; response scale: 100% = response to 6.5 mM cAMP; Potency, µM (highest dose often 154 µM), usual class: activators; 0.073% of 360,000 active; further: nearly all actives have a fitted effect of over 60% in size
Target sequence (O95398 whole entry, looked up): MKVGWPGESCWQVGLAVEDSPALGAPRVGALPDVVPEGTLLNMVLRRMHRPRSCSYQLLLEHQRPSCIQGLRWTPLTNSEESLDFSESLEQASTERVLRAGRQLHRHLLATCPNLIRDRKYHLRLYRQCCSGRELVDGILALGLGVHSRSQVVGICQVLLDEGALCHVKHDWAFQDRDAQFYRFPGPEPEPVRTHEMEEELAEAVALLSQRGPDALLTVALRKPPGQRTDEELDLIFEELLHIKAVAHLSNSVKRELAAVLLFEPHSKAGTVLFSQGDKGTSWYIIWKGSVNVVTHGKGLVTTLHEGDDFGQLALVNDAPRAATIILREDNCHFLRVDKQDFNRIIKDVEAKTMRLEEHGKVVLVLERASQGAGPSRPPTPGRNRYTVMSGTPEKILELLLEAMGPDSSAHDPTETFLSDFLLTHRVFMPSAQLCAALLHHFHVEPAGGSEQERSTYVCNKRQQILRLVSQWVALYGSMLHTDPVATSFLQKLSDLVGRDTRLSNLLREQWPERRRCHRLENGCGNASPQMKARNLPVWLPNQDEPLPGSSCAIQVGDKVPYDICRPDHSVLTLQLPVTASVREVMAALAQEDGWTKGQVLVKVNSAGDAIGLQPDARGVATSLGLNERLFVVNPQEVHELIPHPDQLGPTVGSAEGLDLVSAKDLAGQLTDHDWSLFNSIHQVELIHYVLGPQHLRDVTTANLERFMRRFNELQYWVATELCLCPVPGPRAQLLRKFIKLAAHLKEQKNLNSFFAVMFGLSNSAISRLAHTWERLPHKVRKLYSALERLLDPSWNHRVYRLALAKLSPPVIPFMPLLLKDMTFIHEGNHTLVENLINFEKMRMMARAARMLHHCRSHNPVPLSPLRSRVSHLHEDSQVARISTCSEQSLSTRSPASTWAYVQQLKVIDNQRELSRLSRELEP
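Compounds were pinned as a concentration titration into mixtures of EPAC1 (100 nM), BODIPY-GDP-loaded Rap1B (250 nM) and GDP (50 uM). After 5 min at room temperature, fluorescence was followed for 30 min; activity was scaled to 6.5 mM cAMP.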
EPAC1 antag – qHTS for Antagonist of cAMP-regulated guanine nucleotide exchange factor 3 (EPAC1): primary screen | Rap guanine nucleotide exchange factor 3 (Homo sapiens), O95398 | EPAC1 GEF assay, Rap1b-BODIPY-GDP exchange fluorescence | Potency, µM (titrated, usually from 115 µM), actives largely listed as inhibitors | 0.14% of 360,000 active; further: nearly all actives have a fitted effect of over 50% in size
USP2a inh – qHTS Assay for Inhibitors of Ubiquitin-specific Protease USP2a Using CHOP2 as the Reporter. AID 463254, 2010. USP2 core, Ub-CHOP2 coupled fluorogenic reporter, 485/531. Potency, µM (doses to about 38.3 µM), actives largely listed as inhibitors. 0.01% of 330,000 active
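Deubiquitinase activity read as fluorescence (485/531 nm) after Ub-CHOP2 cleavage activates the enterokinase reporter on its substrate; USP2 core 10nM, Ub-CHOP2 and substrate 25nM each, 30min compound preincubation then 60min RT; data normalized to NEM, curves fitted.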
EPAC2 antagonist – qHTS for Antagonist of cAMP-regulated guanine nucleotide exchange factor 2 (EPAC2): primary screen. Rap guanine nucleotide exchange factor 4 (Homo sapiens), Q8WZA2. EPAC2 GEF exchange of Rap1B-BODIPY-GDP, fluorescence. Potency, µM (titrated, usually from 114 µM), most hits filed as inhibitors. 0.18% of 360,000 active. AID 720708, 2013; further: nearly all actives have a fitted effect of over 45% in size
Numbers stand for hits; . = inactive; ? = inconclusive; / = no result given; ! = repeats disagree. The call rests on the fitted dose curve; in most records, active means well fitted curve in the direction sought with a large enough effect; inconclusive means small, poorly fitted or top-dose-only effect, or another doubt; inactive means no such curve, though single readings can be large; an effect the other way counts as inactive or inconclusive.

SMILES	USP1-UAF1 inh	EPAC2 ag	EPAC1 ag	EPAC1 antag	USP2a inh	EPAC2 antagonist
O=C(Cc1ccccc1)Nn1c(O)c(/C=C2\C=Nc3ccccc32)sc1=S	32µM	100µM	89µM	.	.	.
O=C(Nc1ccccc1Cc1ccccc1)c1ccccc1NS(=O)(=O)c1ccc(Cl)s1	.	.	.	.	.	32µM
Cc1cc2nc3c(=O)n(C4CCCCC4)c(=O)[nH]c3nc2cc1N	?	?	112µM	.	?	.
O=C1CC(=O)N(Cc2ccco2)C(=S)N1	.	.	.	45µM	?	.
CC[C@H](C)/C=C/C1=CC2=C(Cl)C(=O)[C@@]3(C)OC(=O)C(C(=O)[C@H](C)[C@@H](C)O)=C3C2=CO1	?	.	.	50µM	/	?
COc1cc(Br)c(C(=O)c2nccc3cc(OC)c(OC)cc23)cc1OC	10µM	.	.	.	.	.
COc1cc(C=c2c3ccccc3n3c2cc(-c2ccccc2)[n+]3C)cc(OC)c1OC	2.24µM	?	.	.	/	.
CCN1C(=O)c2ccccc2S(=O)c2ccc(C(=O)N3CCN(c4cc(Cl)ccc4C)CC3)cc21 (stereo not given)	.	/	/	/	/	/
CCCC1C(C(=O)OCC)=C(C)NC(C)=C1C(=O)OCC	.	.	.	.	.	.
Cc1ccc(NS(=O)(=O)c2cccc3cccnc23)c(Cl)c1	.	.	.	.	.	28µM
CCCCn1c(NS(=O)(=O)c2ccc(C)cc2)c(S(=O)(=O)c2ccccc2)c2nc3ccccc3nc21	28µM	.	.	?	.	.
Cc1ccc(S(=O)(=O)Nc2ccccc2-c2ccccc2NS(=O)(=O)c2ccc(C)cc2)cc1	.	.	.	.	?	.
CCN(CC)c1ccc(/C=C2/C(=O)c3ccc(C(=O)O)cc3C2=O)cc1	12.6µM	.	.	?	.	?
Cc1cccc(N2C(=O)C(CC(=O)Nc3ccc(F)cc3)N(C3CCCC3)C2=O)c1 (stereo not given)	.	/	/	/	/	/
COc1ccc(CCNc2nc3ccccc3c3nc(-c4cccc(C)c4)nn23)cc1OC	.	/	/	/	/	/
CCOc1ccccc1NC(=O)CSc1nc2nc(-c3cccs3)cc(C(F)(F)F)c2c(=O)[nH]1	.	.	.	.	.	.
Cc1ccccc1NC1c2ccccc2C(=O)N1Cc1ccco1 (stereo not given)	.	.	.	.	.	32µM
Cc1ccc(C(=O)NN2C(=O)/C(=C/c3cn(C)c4ccccc34)SC2=S)cc1	.	.	100µM	.	.	.
COC(=O)C1=CN(Cc2ccc(OC)c(OC)c2)C=C(C(=O)OC)C1c1cccc(F)c1	.	.	.	.	.	?
CC(=O)Nc1ccc(C2=NNC(=Nc3cccc(S(=O)(=O)N(C)C)c3)SC2)cc1	10µM	.	.	.	.	.
O=C(C=Cc1ccccc1)c1c[nH]c2ccccc2c1=O	.	.	.	79.4µM	/	.
COC(=O)c1ccc(NC(=O)C(C)N2Cc3ccccc3C2=O)cc1 (stereo not given)	.	/	/	/	/	/
O=C(Nc1cccc(Cl)c1)N(Cc1nc2ccccc2c(=O)[nH]1)C1CCCC1	.	.	.	.	.	.
Cc1cc(NC(=O)c2ccccc2F)n(-c2nc3ccccc3[nH]2)n1	.	.	.	.	.	.
COc1ccccc1NC(=O)CCCCCN1C(=O)c2cccc([N+](=O)[O-])c2C1=O	.	.	.	.	.	.
SMILES	USP1-UAF1 inh	EPAC2 ag	EPAC1 ag	EPAC1 antag	USP2a inh	EPAC2 antagonist
O=C(Nc1ccc(-c2nc3ccc(NC(=O)c4cccs4)cc3[nH]2)cc1)c1cccs1	?	?	.	?	.	50µM
O=C(CSc1nc(-c2ccccc2)nc2c1CCCC2)c1ccc(F)cc1	.	/	/	/	/	/
CCCCCN1C=CC=C/C1=C\C=C(C#N)C#N	.	.	.	.	?	.
Nc1cccc2cc(S(=O)(=O)O)ccc12	7.1µM	.	.	?	/	.
O=C(O)C1=CC(=C(c2ccc(O)c(C(=O)O)c2)c2ccc(O)c(C(=O)O)c2)C=CC1=O	/	/	/	/	1.12µM	/
O=C(NCc1cc(C(F)(F)F)ccc1Cl)c1cccc2c1C(=O)c1ccc(N3CCC(N4CCCCC4)CC3)cc1S2(=O)=O	.	89µM	.	?	/	?
Cc1nc(SCc2cccc(Cl)c2)nc2c1CCCC2	.	/	/	/	/	/
CC(=O)Nc1ccc(C2=NNC(=Nc3ccc(S(=O)(=O)N4CCOCC4)cc3)SC2)cc1	15.8µM	.	.	.	.	.
COCCn1c2nc(=O)n(-c3ccccc3)c(=O)c-2nc2ccccc21	28.2µM	89.1µM	89.1µM	.	/	.
O=S(=O)(NCc1ccccc1)c1ccc(S(=O)(=O)N(Cc2cccs2)CC2CCCO2)cc1 (stereo not given)	.	39.8µM	.	.	.	.
Clc1cccc(-c2ccc3ncnc(NCc4ccc5c(c4)OCO5)c3c2)c1	/	/	/	/	.	/
CCOc1ccccc1Nc1nnc(-c2cc3cc(OC)ccc3oc2=O)s1	.	/	/	/	/	/
CC(Oc1ccc(-c2nnco2)cc1)C(=O)N1CCOCC1 (stereo not given)	.	.	32µM	.	.	.
CCCCCCN1C=CC=C/C1=C/C=C(C#N)C#N	?	.	.	89.1µM	.	.
CN1C/C(=C\c2ccc(N3CCOCC3)cc2)C(=O)/C(=C/c2ccc(N3CCOCC3)cc2)C1	?	?	.	.	.	.
CCOC(=O)c1c(C)sc(-c2c(-c3cccc(Cl)c3)[nH]c3c2c(=O)n(C)c(=O)n3C)c1O	16µM	/	/	/	/	/
O=C1Cc2ccccc2C(=O)N1c1ccccc1	?	.	.	.	.	.
Fc1ccc(CSc2nncn3c2cc2occc23)c(Cl)c1	.	/	/	/	/	/
CC1CCN(c2ccc3c(c2)S(=O)(=O)c2cccc(C(=O)NCc4cccc(F)c4)c2C3=O)CC1	?	.	100µM	.	.	.
COCCCNC(=O)c1ccccc1Oc1ccccc1	.	.	.	.	.	.
Cc1cc(C)c(NC(=O)CCCN2C(=O)COc3ccc(C)cc32)c(C)c1	.	/	/	/	/	/
